Assay results taken from PubChem BioAssay (EPA / NIEHS).
Results filed as inconclusive are left out. Calls of active or inactive are those of the source. Rule for the calls, unless noted: active = hit-call score of the fitted dose curve at least 0.9, where 1 is the maximum; inactive = score below 0.9.

Legend:
[1] = CCTE_Shafer_MEA_acute_burst_number: CCTE's Neural Acute Assay for Single-Electrode Bursts, Shafer Lab (AID 2284013)
Procedure, shortened: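 Rat cortical cultures, DIV 13/15; 40 min baseline, then 40 min with compound 0.03-40 uM, 37 C. Spikes: 300-5000 Hz band-pass, threshold 8x rms noise. Readout = % change in single-electrode bursts vs baseline, loss-of-signal fit.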

[2] = CCTE_Shafer_MEA_acute_burst_duration_mean: CCTE's Neural Acute Assay for Mean Burst Duration, Shafer Lab (AID 2284014);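 note: hits are decreases in mean burst duration relative to DMSO controls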
Procedure, shortened: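 Primary rat cortical neurons on 16-electrode MEA wells, treated on DIV 13 or 15 with compound (0.03-40 uM; ≥3 wells each). 40-min baseline and 40-min exposure recordings at 37 C; percent change in mean burst duration per well versus DMSO.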

[3] = CCTE_Shafer_MEA_acute_per_burst_spike_number_mean: CCTE's Neural Acute Assay for Average Number of Spikes Per Burst, Shafer Lab (AID 2284015);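 note: hits are decreases in mean spikes per burst versus baseline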
Procedure, shortened: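 Rat primary cortical neurons on 48-well MEAs (DIV 13 or 15) were treated with 0.03-40 uM compound at 37 C. Mean spikes per burst over 40 min were recorded before and after exposure and expressed as percent change from baseline, relative to DMSO.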

[4] = CCTE_Shafer_MEA_acute_interburst_interval_mean: CCTE's Neural Acute Assay for Mean Interburst Interval, Shafer Lab (AID 2284016);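 note: percent change of mean interburst interval versus each well's own pre-dose baseline; curves fitted for decrease in interburst interval relative to DMSO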
Procedure, shortened: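 Rat primary cortical neurons on 48-well MEAs at DIV 13 or 15 were exposed acutely to 0.03-40 uM. Spikes detected at 8x rms noise, 37 C. Mean interburst interval from 40 min recordings expressed as percent change from 40 min pre-treatment baseline.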

[5] = CCTE_Shafer_MEA_acute_burst_percentage_mean: CCTE's Neural Acute Assay for Percentage of Spikes in a Burst, Shafer Lab (AID 2284017);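 for AC50: curve fitted for loss of signal so potency reflects decreased burst percentage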
Procedure, shortened: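 Primary rat cortical neurons on 48-well MEA plates, treated on DIV 13 or 15 at 0.03-40 uM. Spikes detected at 8x rms noise at 37C; percent change from 40-min baseline to 40-min post-dose recording, fitted versus DMSO.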

[6] = CCTE_Shafer_MEA_acute_burst_percentage_std: CCTE's Neural Acute Assay for Standard Deviation of Burst Percentage, Shafer Lab (AID 2284018);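 note: fitted in the negative direction so actives lower burst percentage SD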
Procedure, shortened: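 Primary rat cortical neurons on 16-electrode MEA wells were recorded 40 min at baseline (DIV 13 or 15), then 40 min after compound (0.03-40 uM), at 37 C. Well value is SD across electrodes of spikes-in-bursts/total spikes; endpoint is percent change, DMSO-referenced.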

[7] = CCTE_Shafer_MEA_acute_per_network_burst_spike_number_mean: CCTE's Neural Acute Assay for Average Number of Spikes in a Network Burst, Shafer Lab (AID 2284019);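 for AC50: curve fitted for loss of signal so actives reduce spikes per network burst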
Procedure, shortened: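 Primary rat cortical neurons on 16-electrode MEA wells, DIV 13 or 15, 37 C; 40-min baseline then 40-min recording with compound (0.03-40 uM). Spikes per network burst (total spikes/number of bursts) expressed as percent change from baseline, DMSO reference.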

[8] = CCTE_Shafer_MEA_acute_per_network_burst_spike_number_std: CCTE's Neural Acute Assay for Standard Deviation of Number of Spikes in a Network Burst, Shafer Lab (AID 2284020);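 note: fitted for decrease in spike-number SD versus DMSO so actives lower it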
Procedure, shortened: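 Primary rat cortical neurons on 48-well MEAs (16 electrodes/well) recorded at DIV 13 or 15: 40-min baseline, then 40 min with compound (0.03-40 uM), 37 C. Value is percent change in SD of spikes per network burst, relative to DMSO.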

[9] = CCTE_Shafer_MEA_acute_per_network_burst_electrodes_number_mean: CCTE's Neural Acute Assay for Mean Number of Electrodes in a Network Burst, Shafer Lab (AID 2284021);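 note: curves fitted for decreases only so hits reduce electrodes per burst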
Procedure, shortened: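 Readout: % change in mean electrodes active per network burst, post- vs pre-treatment, each well. Spikes detected at 8x rms noise after 300-5000 Hz band-pass; rat cortical cultures, DIV 13/15, compounds 0.03-40 uM, DMSO baseline.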

[10] = CCTE_Shafer_MEA_acute_network_burst_percentage: CCTE's Neural Acute Assay for Percentage of Network Bursts, Shafer Lab (AID 2284022);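 note: curves fitted for loss so actives lower network burst percentage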
Procedure, shortened: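 Rat cortical cultures, DIV 13/15; 20 min equilibration, 40 min baseline, compound 0.03-40 uM, 40 min recording, 37 C. Spikes: 300-5000 Hz band-pass, threshold 8x rms noise. Readout: % change in network-burst spike fraction; loss direction vs DMSO.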

[11] = CCTE_Shafer_MEA_acute_cross_correlation_area: CCTE's Neural Acute Assay for Area of Cross Correlation, Shafer Lab (AID 2284024);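 note: area under pooled inter-electrode spike cross-correlation near zero lag as percent change from own baseline; curves fitted for loss of cross-correlation area so actives lower synchrony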
Procedure, shortened: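 Rat cortical cultures, DIV 13/15, MEA; spikes detected at 8x rms noise (300-5000 Hz band-pass). Compound 0.03-40 uM, ≥3 wells each. Readout: % change in pooled inter-electrode cross-correlation area vs own baseline; DMSO negative control.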

[12] = CCTE_Shafer_MEA_acute_synchrony_index: CCTE's Neural Acute Assay for Synchrony, Shafer Lab (AID 2284027);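 note: fitted for loss of signal so actives lower synchrony relative to DMSO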
Procedure, shortened: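 Readout is percent change in the unitless network synchrony index (0 low, 1 high) between a 40-min baseline and a 40-min recording in compound. Cultures were primary rat cortical neurons on MEAs, treated at 0.03-40 uM on DIV 13 or 15.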

[13] = CCTE_Shafer_MEA_acute_LDH: CCTE's Lactate Dehydrogenase Assay for Cytotoxicity in the Neural Acute Assay, Shafer Lab (AID 2284086; active = hit-call score of the fitted dose curve at least 0.9, where 1 is the maximum;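 note: active means LDH release rises above DMSO vehicle level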)
Procedure, shortened: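 Rat cortical neurons cultured on microelectrode arrays; baseline 40-min recording, compound added, second 40-min recording; medium then sampled for released LDH (colorimetric kit, 490 nm). DMSO = negative control.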

[14] = ATG_PBREM_CIS: Attagene CIS-FACTORIAL HepG2 Assay for human Phenobarbital-responsive Enhancer Module (PBREM) (AID 2282955); conditions: HepG2 PBREM cis-reporter, Attagene multiplexed transcription; actives raise or lower the signal
Procedure, shortened: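 Cells were transfected with cis-element reporter units and treated for 24 h, after which RNA was extracted and reporter transcripts measured by RT-PCR and capillary electrophoresis.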

[15] = ATG_RORE_CIS: Attagene CIS-FACTORIAL HepG2 Assay for human RAR-related Orphan Receptor Element (RORE) (AID 2282959); conditions: HepG2 Attagene cis-factorial RORE reporter, mRNA; actives raise or lower the signal
Procedure, shortened: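 Endogenous factor activity at a cis response element is read as reporter transcript levels in HepG2 cells, 24 h post-dose. Transcripts are quantified by RT-PCR with capillary electrophoresis, and data fitted in both directions against DMSO.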

[16] = biological target: human Thyroid Receptor alpha (THRa1), THRA (gene 7067) (UniProt P10827); assay: ATG_THRa1_TRANS: Attagene TRANS-FACTORIAL HepG2 Assay for human Thyroid Receptor alpha (THRa1) (AID 2283014; active = hit-call score of the fitted dose curve at least 0.9, where 1 is the maximum)
Sequence of human Thyroid Receptor alpha (THRa1), THRA (gene 7067) (P10827 whole entry, looked up, the tested form may be a part): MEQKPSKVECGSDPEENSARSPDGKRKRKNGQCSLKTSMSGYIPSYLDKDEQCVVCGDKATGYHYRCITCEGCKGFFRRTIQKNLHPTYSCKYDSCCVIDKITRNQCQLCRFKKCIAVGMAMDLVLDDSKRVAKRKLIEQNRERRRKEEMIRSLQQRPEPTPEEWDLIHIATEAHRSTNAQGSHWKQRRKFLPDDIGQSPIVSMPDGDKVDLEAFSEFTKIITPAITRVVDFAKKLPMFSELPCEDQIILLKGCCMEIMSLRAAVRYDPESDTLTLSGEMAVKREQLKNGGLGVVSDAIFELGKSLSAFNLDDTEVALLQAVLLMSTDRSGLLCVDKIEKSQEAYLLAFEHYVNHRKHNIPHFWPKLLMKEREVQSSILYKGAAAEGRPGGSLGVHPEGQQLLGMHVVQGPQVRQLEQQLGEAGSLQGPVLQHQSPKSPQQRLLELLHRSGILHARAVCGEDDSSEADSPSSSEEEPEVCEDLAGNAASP
Procedure, shortened: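 Transient HepG2 transfection, NR-Gal4 chimera driving GAL4-UAS reporters; 24 h compound exposure; total RNA, oligo(dT) RT, PCR, fluorescent primer extension, capillary electrophoresis. Upward direction vs DMSO control.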

[17] = ATG_XTT_Cytotoxicity: Cytotoxicity Assessment in the Attagene TRANS-FACTORIAL HepG2 Assay (AID 2283584; active = hit-call score of the fitted dose curve at least 0.9, where 1 is the maximum)
Procedure, shortened: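 XTT readout of cell number in transfected HepG2 cells, 24 h post-dosing; DMSO serves as negative control and baseline, with activity taken as loss of viability signal.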

[18] = biological target: Nuclear receptor subfamily 1 group I member 2 (Homo sapiens) (UniProt O75469); assay: ATG_PXR_TRANS: Attagene TRANS-FACTORIAL HepG2 Assay for human Pregnane X Receptor (PXR) (AID 2283008; active = hit-call score of the fitted dose curve at least 0.9, where 1 is the maximum)
Sequence of Nuclear receptor subfamily 1 group I member 2 (Homo sapiens) (O75469 whole entry, looked up, the tested form may be a part): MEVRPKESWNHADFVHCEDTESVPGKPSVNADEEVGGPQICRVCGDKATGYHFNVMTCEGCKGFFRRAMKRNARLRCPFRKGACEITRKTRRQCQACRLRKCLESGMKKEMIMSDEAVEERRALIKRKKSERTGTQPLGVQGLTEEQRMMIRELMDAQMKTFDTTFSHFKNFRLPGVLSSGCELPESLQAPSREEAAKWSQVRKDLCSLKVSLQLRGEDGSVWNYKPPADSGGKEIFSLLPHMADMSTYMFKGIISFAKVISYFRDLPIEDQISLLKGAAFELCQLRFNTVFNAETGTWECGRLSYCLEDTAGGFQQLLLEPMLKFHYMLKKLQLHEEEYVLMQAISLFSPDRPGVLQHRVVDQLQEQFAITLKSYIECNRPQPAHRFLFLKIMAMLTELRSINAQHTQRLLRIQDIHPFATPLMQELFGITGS
Procedure, shortened: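 HepG2 cells transiently transfected with GAL4-UAS reporter units and PXR-Gal4 chimera, exposed 24 h. Reporter mRNA quantified by RT-PCR, fluorescent labelling, HpaI digestion and capillary electrophoresis; gain of signal vs DMSO.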

[19] = biological target: human Peroxisome Proliferator-activated Receptor delta (PPARd), PPARD (gene 5467) (UniProt Q03181); assay: ATG_PPARd_TRANS: Attagene TRANS-FACTORIAL HepG2 Assay for human Peroxisome Proliferator-activated Receptor delta (PPARd) (AID 2283002; active = hit-call score of the fitted dose curve at least 0.9, where 1 is the maximum)
Sequence of human Peroxisome Proliferator-activated Receptor delta (PPARd), PPARD (gene 5467) (Q03181 whole entry, looked up, the tested form may be a part): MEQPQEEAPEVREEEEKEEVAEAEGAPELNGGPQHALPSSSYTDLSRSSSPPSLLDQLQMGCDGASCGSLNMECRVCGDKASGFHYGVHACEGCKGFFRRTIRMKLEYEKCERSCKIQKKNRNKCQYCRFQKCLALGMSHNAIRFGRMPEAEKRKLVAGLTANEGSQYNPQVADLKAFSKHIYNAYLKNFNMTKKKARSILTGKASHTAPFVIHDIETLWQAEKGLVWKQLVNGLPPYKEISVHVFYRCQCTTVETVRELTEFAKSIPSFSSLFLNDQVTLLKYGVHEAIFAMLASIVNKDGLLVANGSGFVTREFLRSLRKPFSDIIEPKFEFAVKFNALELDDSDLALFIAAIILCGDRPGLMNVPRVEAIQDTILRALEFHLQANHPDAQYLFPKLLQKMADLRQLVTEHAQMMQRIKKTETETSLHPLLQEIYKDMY
Procedure, shortened: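 Measured quantity: GAL4-UAS reporter transcript induction in HepG2 after 24 h chemical dosing, with NR-Gal4 chimeras supplied by transient transfection. Detection by RT-PCR and capillary electrophoresis; upward fit against DMSO.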

[20] = biological target: human RAR-related Orphan Receptor gamma (RORg), RORC (gene 6097) (UniProt P51449); assay: ATG_RORg_TRANS: Attagene TRANS-FACTORIAL HepG2 Assay for human RAR-related Orphan Receptor gamma (RORg) (AID 2283011; active = hit-call score of the fitted dose curve at least 0.9, where 1 is the maximum)
Sequence of human RAR-related Orphan Receptor gamma (RORg), RORC (gene 6097) (P51449 whole entry, looked up, the tested form may be a part): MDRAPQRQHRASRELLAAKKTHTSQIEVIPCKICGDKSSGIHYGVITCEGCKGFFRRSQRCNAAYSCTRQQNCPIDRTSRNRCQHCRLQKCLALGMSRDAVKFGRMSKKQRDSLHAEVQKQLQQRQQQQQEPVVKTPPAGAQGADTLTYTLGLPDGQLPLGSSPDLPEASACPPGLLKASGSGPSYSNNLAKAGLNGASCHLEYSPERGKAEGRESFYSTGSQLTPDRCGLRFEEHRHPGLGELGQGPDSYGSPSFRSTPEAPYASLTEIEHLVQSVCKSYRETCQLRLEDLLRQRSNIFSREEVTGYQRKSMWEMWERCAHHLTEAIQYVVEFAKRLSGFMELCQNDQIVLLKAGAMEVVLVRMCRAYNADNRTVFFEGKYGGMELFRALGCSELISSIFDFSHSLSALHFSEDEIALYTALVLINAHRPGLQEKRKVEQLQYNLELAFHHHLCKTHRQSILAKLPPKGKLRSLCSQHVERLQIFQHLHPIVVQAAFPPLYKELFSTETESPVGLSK
Procedure, shortened: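 Transient MRTU transfection of HepG2 (TRANS format, exogenous NR-Gal4 chimera). 24 h dosing. Total RNA → oligo(dT) RT → PCR → 6-FAM labelling → HpaI cut → CE. Gain vs DMSO.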

Measured: AC50

CC(C)C1OCCN1CCOC(=O)NCCCCCCNC(=O)OCCN1CCOC1C(C)C (stereo not drawn)
not listed: [14] | [15] | [16] | [17] | [18] | [19] | [20]
inactive: all other assays above

Nc1ccc(S(=O)(=O)Nc2cnc3ccccc3n2)cc1
inactive: [14] | [15] | [16] | [17]

O=C(C1CCCCC1)N1CC(=O)N2CCc3ccccc3C2C1 (stereo not drawn)
inactive: [14]
active: [18] 8.4 µM

O=[N+]([O-])c1cc(S(=O)(=O)Nc2ccccc2)ccc1Nc1ccccc1
inactive: [1] | [2] | [3] | [4] | [9] | [10] | [11] | [13]
active: [5] 25.1 µM | [6] 15 µM | [7] 1.26 µM | [8] 1.22 µM | [12] 23.8 µM

CNC(=C[N+](=O)[O-])NCCSCc1csc(CN(C)C)n1
inactive: [14] | [15]

COc1ccc(C(=O)c2ccccc2O)c(O)c1
active: [1] 0.003 µM | [10] 0.003 µM | [11] 0.0203 µM
not listed: [14] | [15] | [16] | [17] | [18] | [19] | [20]
inactive: all other assays above

Oc1cccc2ccccc12
inactive: [14] | [15] | [19] | [18] | [20] | [16] | [17]

CO[Si](CCCNCCN)(OC)OC
inactive: [19] | [20] | [16]

O=C(O)c1cc(Cl)cc(Cl)c1O
inactive: [15] | [19] | [20] | [16]

CC(=O)OC(C)(C)Cc1ccccc1
inactive: [15] | [19] | [18] | [20] | [17]

COc1ccccc1Oc1c(NS(=O)(=O)c2ccc(C(C)(C)C)cc2)nc(-c2ncccn2)nc1OCCO
active: [4] 5.33 µM
not listed: [13] | [14] | [15] | [16] | [17] | [18] | [19] | [20]
inactive: all other assays above

CC(C)(C)NC(=O)[C@@H]1CN(Cc2cccnc2)CCN1C[C@@H](O)C[C@@H](Cc1ccccc1)C(=O)N[C@H]1c2ccccc2C[C@H]1O
inactive: [14] | [19] | [20] | [16] | [17]

COc1cccc(OC)c1C(=O)O
inactive: [14] | [20]

COc1ccc2ccccc2c1
inactive: [16]

C1CN(CCOCCN2CCOCC2)CCO1
not listed: [14] | [15] | [16] | [17] | [18] | [19] | [20]
inactive: all other assays above

CCCCCCOC(=O)CCCCCCCC(=O)OCCCCCC
inactive: [14] | [19] | [18] | [16] | [17]

CCC[Si](OC(C)=O)(OC(C)=O)OC(C)=O
active: [1] 0.0554 µM | [11] 0.072 µM
not listed: [14] | [15] | [16] | [17] | [18] | [19] | [20]
inactive: all other assays above

C[Si](C)(C)O[Si](C)(C)O[Si](C)(C)C
inactive: [14] | [19] | [18] | [17]

CCCC[N+]1(C)CCCC1
inactive: [15]

CC/C=C\CCO
inactive: [20]

Cc1c(C(N)=O)cc([N+](=O)[O-])cc1[N+](=O)[O-]
not listed: [14] | [15] | [16] | [17] | [18] | [19] | [20]
inactive: all other assays above

COc1cc(CNC(=O)CCCC/C=C/C(C)C)ccc1O
active: [5] 4.25 µM | [6] 8.5 µM | [12] 5.59 µM
not listed: [14] | [15] | [16] | [17] | [18] | [19] | [20]
inactive: all other assays above

F[B-](F)(F)F
inactive: [15]

CN(C)N=Nc1ccccc1
inactive: [19] | [18] | [20] | [16] | [17]

CCCc1c(OCCCCc2nn[nH]n2)ccc(C(C)=O)c1O
inactive: [14] | [19] | [18] | [16]
active: [15] 33.2 µM

CNCCC(Oc1ccc(C(F)(F)F)cc1)c1ccccc1 (stereo not drawn)
active: [1] 0.693 µM | [5] 7.59 µM | [6] 5.91 µM | [12] 6.04 µM
inactive: [2] | [3] | [4] | [7] | [8] | [9] | [10] | [11] | [13]
